A selection follows.
aSyn 5UTR act: Activators via SNCA 5'UTR binding, MLPCN; alpha-synuclein 5'UTR reporter, activators screen; activity score, % (tested at 7.5 µM), hits read low; 300,000 tested, 7.1% active; AID 1814; in the data active = activity score below about -60%
* hit, by the source's call.

SMILES	aSyn 5UTR act
Cc1nc2cc(-c3cccs3)[nH]n2c(=O)c1C	-107.9*
C=CCNC(=O)c1ccc(OC2CCN(S(=O)(=O)N(C)C)CC2)cc1	-161.6*
CCc1ccc(-c2cn(C3CCCCC3)c(=S)[nH]2)cc1	-127.2*
CCc1sc(C(=O)Nc2cccnc2)cc1Br	-110.5*
C=CCn1c2ccccc2c(=O)c2cc(C#CC3(O)CCCCC3)ccc21	-169.6*
COc1ccccc1CN=c1c([N+](=O)[O-])nn(-c2ccc3c(c2)OCCO3)n1O	-131.9*
COc1ccccc1C(=O)Nc1cc(C)on1	-113.5*
N/C(=N\OC(=O)c1cccs1)c1cccnc1	-91.9*
COc1cccc(Nc2nc(-c3sc(N)nc3C)cs2)c1	-111.9*
COc1ccc(CNC(=O)c2ccc(C(C)(C)C)cc2)cc1	-126.5*
O=C(Nc1ccccc1)Nc1ccc(Oc2cccnc2)nc1	-105.5*
Cc1cc(OCc2cc(C(=O)N(C)C3CCOCC3)no2)cc(C)c1Cl	-127.9*
CS(=O)(=O)c1cnc2c(-c3ccc(F)cc3)cnn2c1N	-105.8*
Cc1sc(NC(=O)C2C3CCC(O3)C2C(=O)O)nc1-c1ccc(CC(C)C)cc1 (configuration not stated)	-139.2*
O=C(O)CC/C(=N/NC(=O)c1cccs1)c1ccccc1	-167.2*
CS(=O)(=O)c1ccc2nc(NC(=O)c3cccc(Cl)c3)sc2c1	-71.9*
COC(=O)c1ccc(NC(=O)C(=O)N2CCCC2)cc1	-147.6*
COc1ccc(C)cc1NC(=O)CSc1nnc(-c2ccc(C)cc2)o1	-108.8*
C/C(=N/NC(=O)c1ccoc1C)c1cccc(NC(=O)C(F)(F)F)c1	-127.8*
OC(COc1ccc(OCc2ccccc2)cc1)CN1CCCCC1 (configuration not stated)	-73.1*
O=c1/c(=C\c2ccc(F)cc2)sc2n1CCCN=2	-200.6*
Cc1ccc(C(=O)C(C)OC(=O)c2ccccc2[N+](=O)[O-])cc1 (configuration not stated)	-157.7*
C(=N\Nc1nc2ccccc2[nH]1)/c1cccc2nccnc12	67.3
CCc1ccc(Nc2nc(C)cc(C)n2)cc1	-179.4*
COc1ccccc1CN1CC(C(=O)N2CCCCO2)CCC1=O (configuration not stated)	-77.1*
SMILES	aSyn 5UTR act
O=C(COc1ccccc1Cl)Nc1cc(Cl)ccc1O	-185.1*
N#C/C(=C(/O)c1ccc(Cl)cc1)c1nc2ccccc2[nH]1	-67.3*
OCCN(/C=N/c1nc(-c2ccc(Br)cc2)cs1)CCO	-93.2*
NN/C(=C\[N+](=O)[O-])Nc1ccccc1	-69.8*
COc1ccc(CNC(=O)Cn2cccc2C(=O)c2ccccc2C)cc1	-101.3*
CC1(C)CC(=O)C(N=Nc2cccc(S(=O)(=O)N3CCOCC3)c2)=C(O)C1	41.3
COc1ccc(NC(=O)/C(C#N)=C\c2ccc(Br)o2)cc1	-114.3*
Fc1cccc(NC(=S)NCc2ccccn2)c1	-93.5*
CC(C)c1ccc(NC(=O)COc2ccccn2)cc1	-130.2*
COc1ccc(C(=O)NCCC2=CCCCC2)cc1OC	-81.0*
CC(C)CC(=O)Nc1cc2nn(-c3ccccc3)nc2cc1Cl	-134.5*
Cc1nc(-c2ccccc2)sc1C(=O)NN	-102.2*
C/C(=N\Nc1nccnc1Cl)c1ccc(O)c(C)c1	-180.5*
CNc1nnc(-c2cccc(N(C)C)c2)s1	-94.2*
COc1ccccc1NC(CC(=O)c1ccccc1)C(=O)OCC(=O)c1ccc(Br)cc1 (configuration not stated)	-130.0*
Cc1ccc2nc(SCC(=O)c3ccc(Cl)s3)[nH]c2c1	-66.2*
CC(C)(C)C(=O)[C@H]1[C@H](c2ccccc2)[C@@]2(N=C(c3ccccc3)OC2=O)C2c3ccccc3C=NN21 (some centres not stated)	-83.2*
O=Nc1c(-c2c(O)[nH]c3cc(Br)ccc23)[nH]c2ccccc12	76.6
CC(=O)N(O)CCCCCNC(=O)CCC(=O)N(O)CCCCCNC(=O)CCC(=O)N(O)CCCCCN	74.6
Cc1cccc2c(N=Nc3ccccc3)c(O)[nH]c12	-112.1*
CC(=O)c1cnc2nc(SCc3ccccc3C)nn2c1C	-75.1*
CC1CCN(C(=O)c2ccc(S(=O)(=O)Cc3ccccc3F)c([N+](=O)[O-])c2)CC1	-71.2*
Cc1cc(C)n2nc(C(=O)NCCc3ccccc3)nc2n1	-72.0*
CN(C)S(=O)(=O)Oc1cccc(C(=O)Nc2ccc([N+](=O)[O-])cc2)c1	-168.3*
CC(C)(C)C(=O)Oc1ccc2cc(-c3ccc4ccccc4n3)c(=O)oc2c1	-157.3*
SMILES	aSyn 5UTR act
Cc1cccc(NC(=O)c2onc3c2CCCC3)n1	85.8
CC(C)(C)c1ccc(C(=O)Nc2ccc(Cl)cc2)cc1	-109.9*
Cc1nn(C(=O)c2cccs2)c(N)c1-c1ccccc1	-125.5*
CCc1nnc(NC(=O)CSc2nc3c(cc2C#N)CCC3)s1	-159.4*
O=[N+]([O-])c1ccccc1OCCOc1ccccc1[N+](=O)[O-]	-138.5*
c1ccc(-c2noc(CC3CCCCC3)n2)nc1	-68.9*
CCOC(=O)CSC1=C(C#N)C(C)C2=C(CCCC2=O)N1 (configuration not stated)	-61.7*
COc1cccc(Nc2nc(-c3ccc(O)cc3)cs2)c1	-191.1*
CCCCOC(=O)c1ccc(NC(=O)/C=C/c2cccs2)cc1	-87.9*
Cc1occc1C(=O)NC1CCCCCCC1	-77.4*
CC1CCC(NC(=O)c2ccc(NC(=O)CC3SC(N4CCCC4)=NC3=O)cc2)CC1 (configuration not stated)	-129.4*
CCOC(=O)C1(Cc2ccccc2)CCCN(C(=O)c2cnn(CC)c2)C1 (configuration not stated)	-77.7*
O=C(Nc1ccccc1)Nc1ccc2c(c1)CCC2	-135.2*
O=C(Nc1nccs1)c1ccc(CSc2ccccc2)o1	-125.8*
Cc1cc(C(=O)COc2ccccc2[N+](=O)[O-])c(C)n1C1CC1	-130.9*
O=C(O)c1ccc(/C=N/Nc2ccc(F)cc2F)cc1	-111.1*
COc1cc2c(cc1NC(=O)c1cccc(F)c1)CCCC2	-75.7*
COc1ccc(NC(=O)Nc2ccc(N(C)C)cc2)cc1	-124.4*
O=C(CSCC(=O)Nc1ccccc1)N/N=C/c1c(O)ccc2ccccc12	76.3
O=Cc1ccc(OCc2ccc3c(c2)OCO3)cc1	-76.5*
COc1ccc(OCc2cc(C(=O)N(C)Cc3cnccn3)no2)c(Cl)c1	-71.1*
c1ccc(Nc2nc(NCc3ccco3)c3ccccc3n2)cc1	-66.8*
Oc1ccc(Br)cc1C1Nc2ccccc2S1 (configuration not stated)	-84.1*
COc1c(C)cccc1C(=O)Nc1ccc(CN2CCOCC2)cc1	-108.7*
COc1cccc(CSc2nc3ccccc3cc2C=O)c1	71.0
SMILES	aSyn 5UTR act
O=C(Nc1ccccc1)Nc1nnc(-c2ccccc2)o1	-63.3*
CN(C)c1ccc(C(=O)N=c2sccn2C)cc1[N+](=O)[O-]	-117.3*
CC(=O)c1cccc(NC(=O)CN2C(=O)COc3ccc(S(=O)(=O)N4CCOCC4)cc32)c1	73.0
COc1cccc(/C(C)=N/NC(=O)c2ccc(N(C)C)cc2)c1	-101.3*
C/C(=N\NC(=O)c1ccc2c(c1)OCO2)c1ccc2c(c1)OCO2	-83.4*
COc1ccc(-c2nc(C#N)c(NCc3ccco3)o2)cc1	-182.2*
CCOC(=O)c1csc(NC(=O)c2ccc3c(c2)OCCO3)n1	-78.5*
COc1ccc(C(CNC(=O)c2sccc2C)N2CCOCC2)cc1 (configuration not stated)	-69.9*
O=C(Nc1ccc(C(F)(F)F)cc1)c1ccccc1Br	-81.7*
c1ccc(CSCc2cn3ccsc3n2)cc1	-175.9*
O=C(c1ccco1)N1CCN(c2ccc(F)cc2)CC1	-79.2*
Oc1[nH]c2ccc(Br)cc2c1N=Nc1ccc(C(F)(F)F)cn1	-68.0*
CCC(=O)Nc1ccc(C(=O)Nc2cccc(C)n2)cc1	-168.9*
COc1ccc(C2=Nn3c(nnc3-c3ccccn3)SC2)cc1OC	56.3

Bioassay records from PubChem.
